For 90 compounds, inhibition results are on record in PubChem BioAssay AID1430 (University of Pittsburgh Molecular Library Screening Center, 2008).

The whole screen tested about 220,000 compounds, of which about 240 (0.11%) were called active.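 Rule for the calls: active = inhibition of 50% or more in the single-dose primary screen; inactive = inhibition below 50%.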 Many of the other results were omitted from the sample, so actives are more common in it than they were.

In general, inhibition refers to the relative decrease from the control value, in per cent.

The subject of this assay is hexokinase 1 [Trypanosoma brucei]. The assay is described as follows: Trypanosoma brucei hexokinase 1 inhibitors, primary screen, biochemical, G6PDH-coupled NADH absorbance, MLSCN library (AID 1430). The conditions noted are these: recombinant TbHK1, G6PDH-coupled NADH A340; at 10 µM; stronger effect = higher value.
In the case of `O=C(CCC1CCCN(C(=O)Cc2ccc(F)cc2)C1)N1CCN(c2ccccn2)CC1` (stereo not given), the inhibition was -6.3% (inactive).

`O=C(NN=C1CCC(=NNC(=O)c2cccnc2)CC1)c1cccnc1`: the inhibition is -1.3% (inactive).

Regarding `CC1Cc2ccccc2N1C1=CC(=O)CC(C)(C)C1` (stereo not given), the inhibition was -58.2% (inactive).

Turning to `Cc1ccc(NC(=O)C(=O)NCC2CCN(C(=O)c3cccc([N+](=O)[O-])c3)CC2)cc1`, the inhibition is -4.84% (inactive).

For `CCCN1CNC(=S)N(CCc2ccccc2)C1`, the inhibition is -4.25% (inactive).

`CC(C)(C)NC(=O)NCc1ccco1`: the inhibition is 3.59% (inactive).

On to `Cc1ccc(-c2csc(NC(=O)c3cnccn3)n2)cc1C`, for which the inhibition was -12.7% (inactive).

In the case of `COC(=O)c1cccc([N+](=O)[O-])c1CS(=O)(=O)c1ccc(C)cc1`, the inhibition is -5.68% (inactive).

Take `Cc1cc(C)c2nc(SCC(=O)N(C)C3CCS(=O)(=O)C3)cc(C)c2c1` (stereo not given): the inhibition was -5.97% (inactive).

`COC(C[C@H](O)CC(=O)COCc1ccccc1)OC`: the inhibition is -5.95% (inactive).

On to `NC(=O)c1ccccc1N=Cc1ccc2ccccc2c1`, for which the inhibition was 27.1% (inactive).

Take `CCc1ccc(CNC(=O)CCc2nc(-c3cccs3)no2)cc1`: the inhibition is -2.08% (inactive).

Take `O=C(/C=C/c1ccccc1)Oc1coc(CSc2ncccn2)cc1=O`: the inhibition is -1.22% (inactive).

Regarding `COCCNC(=S)N/N=C/c1c(C)[nH]c2ccccc12`, the inhibition is -58.6% (inactive).

For the compound `Cc1ccc(C(=O)N/C(=C\c2ccco2)C(=O)N2CCSCC2)cc1C`, the inhibition was -18.1% (inactive).

Regarding `CC(C)CNC(=O)COC(=O)/C=C/c1ccco1`, the inhibition was -4.39% (inactive).

For `CCOC(=O)c1ccc(NNC(C)=O)c([N+](=O)[O-])c1`, the inhibition was -2.98% (inactive).

As to `Cc1ccc(N(C(=O)Cc2cccs2)C(C(=O)NCC2CCCO2)c2ccncc2)cc1` (stereo not given), the inhibition was -7.37% (inactive).

`CC(=O)Nc1ccc(S(=O)(=O)N(CCc2ccccc2)CC(=O)N/N=C/c2ccc(C(=O)O)cc2)cc1`: the inhibition was -12.9% (inactive).

Turning to `COc1ccc(CN(C)Cc2nc3cc(OC)c(OC)cc3c(=O)[nH]2)c(OC)c1`, the inhibition was 1.93% (inactive).

For the compound `O=C(CN1C(=O)C2C3C=CC(C3)C2C1=O)NCCc1ccccc1Cl` (stereo not given), the inhibition was 57.8% (active).

As for `Nc1nnnn1/N=C/c1cc([N+](=O)[O-])ccc1O`, the inhibition is -31.3% (inactive).

For `CCOC(=O)C1(c2ccccc2)NC(c2ccc(N(C)C)cc2)C2C(=O)N(C)C(=O)C21` (stereo not given), the inhibition is -3.65% (inactive).

As for `COC(=O)C1CCN(C(=O)c2cc(=O)[nH]c3ccccc23)CC1`, the inhibition is -8.77% (inactive).

As to `O=C(Cn1c(N2CCN(C/C=C/c3ccccc3)CC2)nc2ccccc21)c1ccccc1`, the inhibition is -2.21% (inactive).

Turning to `COc1cccc(CC2(CO)CCCN(Cc3nc(-c4cccs4)oc3C)C2)c1` (stereo not given), the inhibition is 6.9% (inactive).

On to `COc1ccccc1NC(=O)CC(NCCN(C)C)C(=O)O` (stereo not given), for which the inhibition was -1.3% (inactive).

`COc1ccc(CCNC(=O)CN(c2ccccc2)S(C)(=O)=O)cc1`: the inhibition was 2.74% (inactive).

For the compound `COC(=O)c1c(NC(=O)COC(=O)[C@@H](NS(=O)(=O)c2ccccc2)C(C)C)sc2c1CCC2`, the inhibition is -13.7% (inactive).

Regarding `CCOC(=O)C1CCN(CCC(=O)Nc2cccc(C)c2)CC1`, the inhibition is -3.14% (inactive).

Regarding `CCOC(=O)C(=O)Nc1nc(-c2ccccc2)c(CC)s1`, the inhibition is -8.25% (inactive).

`COc1ccc(C(C#N)Nc2ccccc2C)cc1` (stereo not given): the inhibition was 4.57% (inactive).

In the case of `Cc1nc(-c2ccc(Cl)cc2)sc1C(=O)NN`, the inhibition was -13% (inactive).

For the compound `O=C(Oc1ccccc1Cl)c1ccc(N2CCOCC2)c([N+](=O)[O-])c1`, the inhibition is -7.89% (inactive).

Turning to `Brc1ccc(-c2noc(-c3ccccc3)n2)o1`, the inhibition is -6.63% (inactive).

As to `O=C1C(=O)N(c2ccccc2)c2ccccc21`, the inhibition is -11.4% (inactive).

Consider `CC(C)(C)c1ccc(C(=O)NCc2nnc(SCC(=O)N3CCCc4ccccc43)n2-c2ccccc2)cc1`, for which the inhibition is -3.07% (inactive).

For the compound `O=C(Nc1ccccc1)c1cc2ccccc2[nH]1`, the inhibition is -8.21% (inactive).

With `CSc1ccccc1NC(=O)Cc1ccc(Br)cc1`, the inhibition is 32.7% (inactive).

Regarding `S=c1nccc(-c2cc(Cl)sc2Cl)[nH]1`, the inhibition was -7.08% (inactive).

On to `Cc1c(Cl)c([N+](=O)[O-])nn1Cc1ccc(C(=O)N/N=C\c2cc(Cl)ccc2O)o1`, for which the inhibition was 0.728% (inactive).

Regarding `Cc1c(C(N)=O)sc2ncn(CCOc3ccccc3)c(=O)c12`, the inhibition is -3.42% (inactive).

For the compound `C[n+]1ccccc1C1CCCC/C1=N\Nc1ccc([N+](=O)[O-])cc1[N+](=O)[O-]` (stereo not given), the inhibition is -18.3% (inactive).

Take `Cc1ccc(CNC(=O)CC2Sc3ccccc3NC2=O)cc1` (stereo not given): the inhibition was -3.22% (inactive).

As for `CC12C(=O)N(c3ccccc3)C(=O)C1C(c1ccccc1)N1CCCN12` (stereo not given), the inhibition was -4.21% (inactive).

Regarding `Cc1ccc(Nc2nc(CSc3nnc(-c4ccncc4)n3-c3ccccc3C)cs2)cc1`, the inhibition is -6.74% (inactive).

Regarding `O=S(=O)(Nc1ccc2cn[nH]c2c1)c1ccccc1`, the inhibition is -2.67% (inactive).

Turning to `O=C1CC(c2cccc(Cl)c2)CC(O)=C1C=Nc1ccccc1` (stereo not given), the inhibition is -3.36% (inactive).

For `COC(=O)c1ccc(NC(=S)NN2CCOCC2)cc1`, the inhibition was 0.284% (inactive).

For `COc1ccc(C(=O)NNc2cc(C)nc(NNC(=O)c3ccc(OC)cc3)n2)cc1`, the inhibition was -5.16% (inactive).

As for `O=C(CSc1nnc2ccc(-c3ccncc3)nn12)N1CCCCC1`, the inhibition was -7.7% (inactive).

`CN(CC#CCC(c1ccccc1)c1ccccc1)C(C)(C)C`: the inhibition was -4.21% (inactive).

For the compound `Cc1ccc(C)c(NC(=S)NNC(=O)c2csc(C)c2)c1`, the inhibition is 3.89% (inactive).

As for `Cc1cccc(NC(=S)N2CCC(O)CC2)c1C`, the inhibition was 5.41% (inactive).

As for `CCc1ccc(NC2Nc3cc(C)nn3S2)cc1` (stereo not given), the inhibition was -2.97% (inactive).

With `O=C(OCC(=O)N1CCOCC1)c1ccc(N2CCOCC2)c([N+](=O)[O-])c1`, the inhibition was -6.48% (inactive).

As for `CCN(/N=C/c1ccc(N(C)C)cc1)c1nc2ccccc2[nH]1`, the inhibition was -4.95% (inactive).

As for `COC(=O)c1c(NC(=O)CCCC(=O)O)sc2c1CCCCC2`, the inhibition was -10.9% (inactive).

Take `Cc1ccc(CSc2nc3[nH]ncc3c(=O)[nH]2)cc1`: the inhibition is -4.89% (inactive).

`C/C(=N/NC(=O)c1cc(Cl)ccc1O)C12CC3CC(CC(C3)C1)C2`: the inhibition was -5.54% (inactive).

On to `O=C(CN1C(=O)C2C3C=CC(C3)C2C1=O)NCC1COc2ccccc2O1` (stereo not given), for which the inhibition was -4.57% (inactive).

In the case of `CC(=O)Nc1ccc(Nc2c([N+](=O)[O-])cc(S(C)(=O)=O)cc2[N+](=O)[O-])cc1`, the inhibition was -2.68% (inactive).

On to `CC1(C)OC(=O)C(=CNC(CO)C(=O)O)C(=O)O1` (stereo not given), for which the inhibition is 2.5% (inactive).

`CC(O)c1nc2c(c(=O)n(C)c(=O)n2C)n1C` (stereo not given): the inhibition was -12.1% (inactive).

As to `COc1cc(CN(C)Cc2nc3cc(C(F)(F)F)ccc3c(=O)[nH]2)ccc1OC(F)F`, the inhibition was 1.94% (inactive).

On to `Nc1nnc(SCC(=O)NC2CCCc3ccccc32)s1` (stereo not given), for which the inhibition is -14.9% (inactive).

Consider `O=C(O)c1cccnc1NC1CCCC1`, for which the inhibition is -18.1% (inactive).

On to `Cn1cc(/C=C/C(=O)N2CCCC(C(=O)c3ccc(C(F)(F)F)cc3)C2)cn1` (stereo not given), for which the inhibition is -9.79% (inactive).

With `CC(=O)O[C@]1(C(C)=O)CC[C@H]2[C@@H]3C=C(C)C4=CC(=O)CC[C@]4(C)[C@H]3CC[C@@]21C`, the inhibition is -3.98% (inactive).

Take `COC(=O)CN1C(=O)N/C(=C/c2ccc(OC)c(C)c2OC)C1=O`: the inhibition is -28.4% (inactive).

For the compound `Cc1nnsc1S(=O)(=O)Cc1ccccc1Cl`, the inhibition was 5.71% (inactive).

In the case of `CCC(C)Cn1c(O)cc2nn(-c3nc4ccccc4s3)c(=O)c-2c1C` (stereo not given), the inhibition was -9.68% (inactive).

Regarding `O=C1NC(c2cccc(Cl)c2)Nc2ccccc21` (stereo not given), the inhibition was -2.98% (inactive).

Regarding `CCCSc1ncccc1C(=O)O`, the inhibition is -11% (inactive).

`COC(=O)C1CCN(CC(N)=O)CC1`: the inhibition is 60.6% (active).

In the case of `Cc1ccc(CNC(=O)COc2ccc(S(=O)(=O)NC(C)C)cc2)cc1`, the inhibition is -6.99% (inactive).

`CCOC(=O)c1cccnc1NC(=O)c1ccncc1`: the inhibition was -3.95% (inactive).

With `O=c1c(-c2ccccc2)cnc2n1CCS2`, the inhibition was -3.12% (inactive).

In the case of `CCN(CC(=O)Nc1ccc(Cl)c(S(=O)(=O)N(C)C)c1)Cc1nc2ccccc2c(=O)[nH]1`, the inhibition was -2.75% (inactive).

Consider `Cc1cc2nc(SCCN3CCOCC3)[nH]c2cc1C`, for which the inhibition was 2.94% (inactive).

As to `CCOc1cnc(-c2c(-c3ccccc3Cl)noc2C)o1`, the inhibition was -3.33% (inactive).

Regarding `Cc1cccc(-n2c(Cc3cc(=O)[nH]c(=O)[nH]3)nnc2SC(C)C)c1`, the inhibition is -4.19% (inactive).

For `Cc1cc(Cl)ccc1OCCCC(=O)NCc1ccncc1`, the inhibition is 3.38% (inactive).

`Cc1cccc(C)c1NC(=O)C(c1ccccc1)N1CC(=O)Nc2ccccc21` (stereo not given): the inhibition is 3.26% (inactive).

Turning to `Cc1csc(=Nc2ccccc2)n1CCO`, the inhibition is -4.03% (inactive).

Regarding `CC(=O)NC(Cc1ccc(F)c(F)c1)C(=O)NC1CCN(c2nnnn2-c2ccccc2)CC1` (stereo not given), the inhibition was -4.26% (inactive).

For `CCOC(=O)C1(Cc2ccc(Cl)cc2)CCN(C(=O)C2=NNC(=O)CC2)CC1`, the inhibition was -7.3% (inactive).

As for `Cc1ccc(-n2c(C)cc(C(=O)CSc3nnc4ccccn34)c2C)cc1`, the inhibition was -7.8% (inactive).

Consider `CC(=O)Nc1ccc(NC(=O)C(C)OC(=O)c2ccccc2C(=O)c2ccc(Cl)c([N+](=O)[O-])c2)cc1` (stereo not given), for which the inhibition is -6.27% (inactive).

Regarding `Cc1[nH]n(C)c(=O)c1N=Nc1ccc(S(C)(=O)=O)cc1`, the inhibition was -42.5% (inactive).
